This note sets out measurements from the supplement of paper PMC10849652.

Targets with a hit are over-represented here; the source holds about 7,900 in all. About 0.6% of all pairs of compound and target were hits.

Sequence of UniProt Q96HJ9 (Q96HJ9 whole entry, looked up): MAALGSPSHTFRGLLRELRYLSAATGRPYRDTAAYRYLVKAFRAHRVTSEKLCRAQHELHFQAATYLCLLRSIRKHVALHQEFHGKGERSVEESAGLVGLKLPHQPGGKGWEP
Sequence of UniProt P55795 (P55795 whole entry, looked up): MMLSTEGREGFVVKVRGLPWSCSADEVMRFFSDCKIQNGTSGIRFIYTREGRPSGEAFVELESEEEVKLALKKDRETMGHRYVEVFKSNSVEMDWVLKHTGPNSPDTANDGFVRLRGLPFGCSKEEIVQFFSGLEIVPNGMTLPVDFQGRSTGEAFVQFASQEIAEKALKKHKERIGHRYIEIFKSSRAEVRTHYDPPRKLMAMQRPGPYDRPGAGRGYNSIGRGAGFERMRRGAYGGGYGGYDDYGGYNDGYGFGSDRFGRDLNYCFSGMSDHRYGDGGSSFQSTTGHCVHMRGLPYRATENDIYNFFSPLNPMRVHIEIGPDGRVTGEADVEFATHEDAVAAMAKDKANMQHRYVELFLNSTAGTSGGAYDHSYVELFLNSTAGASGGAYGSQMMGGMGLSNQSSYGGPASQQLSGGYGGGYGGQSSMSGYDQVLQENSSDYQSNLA
Sequence of UniProt O14893 (O14893 whole entry, looked up): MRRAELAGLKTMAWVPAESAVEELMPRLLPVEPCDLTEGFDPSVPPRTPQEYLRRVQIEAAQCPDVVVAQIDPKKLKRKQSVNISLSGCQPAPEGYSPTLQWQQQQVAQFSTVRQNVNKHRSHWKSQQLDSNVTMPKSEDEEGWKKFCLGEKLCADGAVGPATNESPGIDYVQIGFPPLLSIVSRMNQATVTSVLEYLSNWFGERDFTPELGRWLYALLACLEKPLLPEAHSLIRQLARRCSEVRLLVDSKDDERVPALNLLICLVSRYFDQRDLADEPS
Sequence of UniProt Q86VQ1 (Q86VQ1 whole entry, looked up): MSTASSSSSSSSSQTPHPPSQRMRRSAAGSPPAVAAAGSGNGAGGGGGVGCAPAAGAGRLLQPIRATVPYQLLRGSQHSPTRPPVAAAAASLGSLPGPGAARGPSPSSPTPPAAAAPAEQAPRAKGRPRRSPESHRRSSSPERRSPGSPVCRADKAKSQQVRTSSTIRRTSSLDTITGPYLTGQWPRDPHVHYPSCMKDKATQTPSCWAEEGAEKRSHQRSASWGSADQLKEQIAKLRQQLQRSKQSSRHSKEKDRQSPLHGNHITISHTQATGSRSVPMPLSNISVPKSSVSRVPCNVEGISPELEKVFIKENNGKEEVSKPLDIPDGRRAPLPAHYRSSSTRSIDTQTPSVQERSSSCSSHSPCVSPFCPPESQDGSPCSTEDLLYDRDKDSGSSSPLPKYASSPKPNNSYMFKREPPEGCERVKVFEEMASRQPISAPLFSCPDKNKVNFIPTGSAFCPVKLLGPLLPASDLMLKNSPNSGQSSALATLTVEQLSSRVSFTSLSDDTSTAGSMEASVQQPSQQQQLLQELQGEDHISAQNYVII
Sequence of UniProt O15228 (O15228 whole entry, looked up): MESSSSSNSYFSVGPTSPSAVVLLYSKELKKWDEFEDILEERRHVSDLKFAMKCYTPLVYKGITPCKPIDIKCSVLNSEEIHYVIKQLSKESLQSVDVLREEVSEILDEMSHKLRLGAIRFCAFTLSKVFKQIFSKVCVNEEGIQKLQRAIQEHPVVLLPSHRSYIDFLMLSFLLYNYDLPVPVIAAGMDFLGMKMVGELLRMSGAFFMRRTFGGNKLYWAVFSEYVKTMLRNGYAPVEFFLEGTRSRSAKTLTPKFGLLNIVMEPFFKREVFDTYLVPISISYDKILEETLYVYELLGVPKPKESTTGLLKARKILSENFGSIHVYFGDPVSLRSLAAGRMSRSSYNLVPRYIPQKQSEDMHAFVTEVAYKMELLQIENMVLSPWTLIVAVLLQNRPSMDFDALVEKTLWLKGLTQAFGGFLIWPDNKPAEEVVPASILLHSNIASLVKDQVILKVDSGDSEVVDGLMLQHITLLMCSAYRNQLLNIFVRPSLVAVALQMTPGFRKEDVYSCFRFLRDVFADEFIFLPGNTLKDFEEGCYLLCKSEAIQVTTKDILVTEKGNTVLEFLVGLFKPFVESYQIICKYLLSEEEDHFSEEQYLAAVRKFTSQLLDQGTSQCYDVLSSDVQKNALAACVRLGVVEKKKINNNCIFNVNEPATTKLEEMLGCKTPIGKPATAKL
Sequence of UniProt P50213 (P50213 whole entry, looked up): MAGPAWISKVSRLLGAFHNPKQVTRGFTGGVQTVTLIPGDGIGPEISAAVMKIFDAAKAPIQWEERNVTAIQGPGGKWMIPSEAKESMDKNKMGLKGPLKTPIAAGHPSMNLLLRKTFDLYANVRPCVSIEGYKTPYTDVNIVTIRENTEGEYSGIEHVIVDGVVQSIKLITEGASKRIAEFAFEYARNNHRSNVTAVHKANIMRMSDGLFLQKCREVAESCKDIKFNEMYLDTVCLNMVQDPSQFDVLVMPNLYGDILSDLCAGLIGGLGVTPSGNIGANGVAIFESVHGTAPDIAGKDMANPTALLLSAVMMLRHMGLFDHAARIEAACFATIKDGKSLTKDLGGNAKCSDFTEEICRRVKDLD
Sequence of UniProt Q8TEQ6 (Q8TEQ6 whole entry, looked up): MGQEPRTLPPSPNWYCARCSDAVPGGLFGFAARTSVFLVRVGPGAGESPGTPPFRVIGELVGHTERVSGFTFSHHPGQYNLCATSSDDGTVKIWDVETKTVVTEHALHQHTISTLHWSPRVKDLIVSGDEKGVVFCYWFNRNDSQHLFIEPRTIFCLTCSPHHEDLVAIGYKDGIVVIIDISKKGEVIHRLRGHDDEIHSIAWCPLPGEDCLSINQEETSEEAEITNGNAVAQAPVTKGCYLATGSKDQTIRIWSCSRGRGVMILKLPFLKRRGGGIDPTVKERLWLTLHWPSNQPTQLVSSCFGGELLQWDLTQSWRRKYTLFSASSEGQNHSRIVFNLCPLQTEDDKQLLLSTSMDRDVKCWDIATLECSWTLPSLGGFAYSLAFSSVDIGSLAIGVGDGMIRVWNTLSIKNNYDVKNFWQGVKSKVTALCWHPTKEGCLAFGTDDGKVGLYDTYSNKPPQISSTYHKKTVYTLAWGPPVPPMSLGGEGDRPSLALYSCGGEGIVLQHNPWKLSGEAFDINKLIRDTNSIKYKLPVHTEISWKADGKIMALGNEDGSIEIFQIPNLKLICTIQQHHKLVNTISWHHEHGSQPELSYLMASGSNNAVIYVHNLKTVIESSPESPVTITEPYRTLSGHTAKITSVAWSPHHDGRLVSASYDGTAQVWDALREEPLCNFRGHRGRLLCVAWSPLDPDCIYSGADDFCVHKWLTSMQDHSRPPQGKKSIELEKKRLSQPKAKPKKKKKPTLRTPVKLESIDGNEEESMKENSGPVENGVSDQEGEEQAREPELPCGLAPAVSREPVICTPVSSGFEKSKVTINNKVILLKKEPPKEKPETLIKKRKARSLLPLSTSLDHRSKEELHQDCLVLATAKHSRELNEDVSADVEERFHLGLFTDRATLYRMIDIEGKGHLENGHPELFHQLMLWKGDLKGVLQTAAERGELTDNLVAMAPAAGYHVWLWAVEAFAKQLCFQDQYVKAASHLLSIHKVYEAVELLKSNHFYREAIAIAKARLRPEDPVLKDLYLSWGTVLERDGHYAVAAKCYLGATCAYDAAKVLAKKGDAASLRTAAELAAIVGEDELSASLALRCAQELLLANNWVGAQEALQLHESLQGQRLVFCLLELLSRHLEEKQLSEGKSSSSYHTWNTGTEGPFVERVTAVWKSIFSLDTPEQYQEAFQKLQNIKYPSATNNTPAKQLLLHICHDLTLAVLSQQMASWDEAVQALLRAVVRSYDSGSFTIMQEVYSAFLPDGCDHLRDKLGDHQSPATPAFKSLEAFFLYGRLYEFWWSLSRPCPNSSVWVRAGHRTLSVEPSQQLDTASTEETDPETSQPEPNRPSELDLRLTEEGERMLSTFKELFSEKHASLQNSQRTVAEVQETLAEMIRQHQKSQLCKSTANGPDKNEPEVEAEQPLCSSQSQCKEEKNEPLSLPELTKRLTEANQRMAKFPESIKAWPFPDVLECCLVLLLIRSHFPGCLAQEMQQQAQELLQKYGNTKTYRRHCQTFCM
Sequence of UniProt P06865 (P06865 whole entry, looked up): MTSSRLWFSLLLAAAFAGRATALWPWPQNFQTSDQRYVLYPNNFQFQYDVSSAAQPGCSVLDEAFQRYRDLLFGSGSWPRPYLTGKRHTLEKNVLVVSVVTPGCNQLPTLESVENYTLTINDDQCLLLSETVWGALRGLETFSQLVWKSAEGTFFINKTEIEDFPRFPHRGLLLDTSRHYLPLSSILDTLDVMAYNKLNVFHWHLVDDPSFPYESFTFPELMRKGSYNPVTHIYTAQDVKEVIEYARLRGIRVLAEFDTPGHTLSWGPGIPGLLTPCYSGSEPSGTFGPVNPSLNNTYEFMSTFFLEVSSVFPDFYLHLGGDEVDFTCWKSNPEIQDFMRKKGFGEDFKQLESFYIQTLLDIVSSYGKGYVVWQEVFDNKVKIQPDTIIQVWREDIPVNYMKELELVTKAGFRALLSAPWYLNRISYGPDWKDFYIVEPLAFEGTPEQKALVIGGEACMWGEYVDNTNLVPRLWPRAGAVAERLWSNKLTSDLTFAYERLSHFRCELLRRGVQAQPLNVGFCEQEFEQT
Sequence of UniProt P31943 (P31943 whole entry, looked up): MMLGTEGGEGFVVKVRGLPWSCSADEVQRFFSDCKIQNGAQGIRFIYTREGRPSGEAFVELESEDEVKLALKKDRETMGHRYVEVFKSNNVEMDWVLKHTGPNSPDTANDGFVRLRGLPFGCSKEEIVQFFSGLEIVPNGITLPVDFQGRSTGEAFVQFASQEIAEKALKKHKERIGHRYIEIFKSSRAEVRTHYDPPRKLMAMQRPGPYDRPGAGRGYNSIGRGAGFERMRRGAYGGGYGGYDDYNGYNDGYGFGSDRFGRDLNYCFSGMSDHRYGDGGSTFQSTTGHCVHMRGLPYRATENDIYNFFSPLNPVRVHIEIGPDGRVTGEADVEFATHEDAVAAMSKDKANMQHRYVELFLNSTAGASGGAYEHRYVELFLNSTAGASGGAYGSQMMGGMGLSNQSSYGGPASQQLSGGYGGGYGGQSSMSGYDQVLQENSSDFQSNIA

Compound in one test: Cc1cccc(CC(=O)N2CCc3c2ccc(-c2cn(C)c4ncnc(N)c24)c3F)n1
Briefly: log2 fold change, soluble protein after heating vs DMSO (PISA); higher = thermal stabilisation; K562 cells, 10 uM, 30 min; active = over 0.2 and 3.5 SD of the protein, either way, in both replicates (recomputed). In a few lines:
(§1)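 Soluble protein was quantified by TMTpro 16plex LC-MS/MS after channel sums were equalised. It was obtained as the supernatant after 21,000xg for 90 min from pooled aliquots of K562 cells (2×10^6 cells/mL, 10 μM compound, 30 min) heated for 3 min across 48°C-58°C and extracted in PBS with 0.5% NP-40 at 4°C. Thermal stability values are relative to control samples and come from duplicates. They are given as log2 fold changes.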
Turning to FANCD2 isoform 1 (UniProt Q9BXW9), the log2 fold change was -0.014 (inactive).

Regarding IDH3A (UniProt P50213), the log2 fold change is 0.021 (inactive).

For GLCCI1 (UniProt Q86VQ1), the log2 fold change was 0.037 (inactive).

As to FMC1 (UniProt Q96HJ9), the log2 fold change was -0.026 (inactive).

As for GABPA (UniProt Q06546), the log2 fold change was 0.034 (inactive).

GEMIN5 (UniProt Q8TEQ6): the log2 fold change is 0.065 (inactive).

On to GLS (UniProt O94925), for which the log2 fold change is 0.025 (inactive).

As for HEXA (UniProt P06865), the log2 fold change was -0.023 (inactive).

As for GEMIN2 (UniProt O14893), the log2 fold change is -0.124 (inactive).

As to GNPAT (UniProt O15228), the log2 fold change is 0.045 (inactive).

With HNRNPH2 (UniProt P55795), the log2 fold change was 0.006 (inactive).

Turning to HNRNPH1 (UniProt P31943), the log2 fold change is 0.037 (inactive).

Compound in a further test: Cc1cn(-c2cc(NC(=O)c3ccc(C)c(Nc4nccc(-c5cccnc5)n4)c3)cc(C(F)(F)F)c2)cn1 [nilotinib]
The description is as above. In a few lines:
as §1
Turning to FUBP3 (UniProt Q96I24), the log2 fold change was -0.051 (inactive).

FKBP3 (UniProt Q00688): the log2 fold change is 0.028 (inactive).

In the case of HDAC6 (UniProt Q9UBN7), the log2 fold change is 0.126 (inactive).

Turning to GALK1 isoform 2 (UniProt P51570), the log2 fold change was -0.018 (inactive).

Turning to IFRD2 isoform 2 (UniProt Q12894), the log2 fold change was 0.153 (inactive).

FKBP7 (UniProt Q9Y680): the log2 fold change was 0.055 (inactive).

HEATR3 (UniProt Q7Z4Q2): the log2 fold change is -0.045 (inactive).

As for FKBP4 (UniProt Q02790), the log2 fold change is -0.05 (inactive).

As to GABARAPL2 (UniProt P60520), the log2 fold change was -0.015 (inactive).

Turning to GIGYF2 (UniProt Q6Y7W6), the log2 fold change is -0.161 (inactive).

Consider GSR (UniProt P00390), for which the log2 fold change was -0.025 (inactive).

GNAS (UniProt Q5JWF2): the log2 fold change was 0.103 (inactive).

Take HIST2H2BF isoform 2 (UniProt Q5QNW6): the log2 fold change was -0.044 (inactive).

In the case of HLTF (UniProt Q14527), the log2 fold change was 0.099 (inactive).

For GALNT4 (UniProt Q8N4A0), the log2 fold change was -0.049 (inactive).

Take FBXO7 (UniProt Q9Y3I1): the log2 fold change is 0.003 (inactive).

In the case of GMEB1 (UniProt Q9Y692), the log2 fold change is -0.04 (inactive).

In the case of GLUD1 (UniProt P00367), the log2 fold change is 0.382 (active).

On to FANCI (UniProt Q9NVI1), for which the log2 fold change was -0.13 (inactive).

As to HDAC10 (UniProt Q969S8), the log2 fold change was -0.118 (inactive).

Turning to FUCA1 (UniProt P04066), the log2 fold change was -0.011 (inactive).

Take GUK1 isoform 2 (UniProt Q16774): the log2 fold change is 0.226 (inactive).

Turning to GOLGB1 isoform 2 (UniProt Q14789), the log2 fold change is -0.054 (inactive).

As to FANCD2 isoform 1 (UniProt Q9BXW9), the log2 fold change was -0.145 (inactive).

As for IDH3A (UniProt P50213), the log2 fold change was -0.027 (inactive).

As to GLCCI1 (UniProt Q86VQ1), the log2 fold change was 0.073 (inactive).

On to FMC1 (UniProt Q96HJ9), for which the log2 fold change is 0.009 (inactive).

Regarding GABPA (UniProt Q06546), the log2 fold change was -0.103 (inactive).

Regarding GEMIN5 (UniProt Q8TEQ6), the log2 fold change is -0.046 (inactive).

Turning to GLS (UniProt O94925), the log2 fold change was -0.095 (inactive).

In the case of HEXA (UniProt P06865), the log2 fold change is -0.001 (inactive).

GEMIN2 (UniProt O14893): the log2 fold change is -0.045 (inactive).

For GNPAT (UniProt O15228), the log2 fold change is -0.011 (inactive).

HNRNPH2 (UniProt P55795): the log2 fold change was -0.09 (inactive).

Consider HNRNPH1 (UniProt P31943), for which the log2 fold change is -0.141 (inactive).

Compound in a further test: Cc1nc(Nc2n[nH]c3c2CN(C(=O)N[C@H](CN(C)C)c2ccccc2)C3(C)C)c2sccc2n1
The test is described as above. In a few lines:
as §1
As for FUBP3 (UniProt Q96I24), the log2 fold change is 0.035 (inactive).

Take FKBP3 (UniProt Q00688): the log2 fold change was 0.041 (inactive).

HDAC6 (UniProt Q9UBN7): the log2 fold change was -0.026 (inactive).

For GALK1 isoform 2 (UniProt P51570), the log2 fold change is -0.001 (inactive).

Consider IFRD2 isoform 2 (UniProt Q12894), for which the log2 fold change was 0.047 (inactive).

On to FKBP7 (UniProt Q9Y680), for which the log2 fold change is -0.058 (inactive).

Take HEATR3 (UniProt Q7Z4Q2): the log2 fold change is -0.088 (inactive).

For the target FKBP4 (UniProt Q02790), the log2 fold change is -0.011 (inactive).

As to GABARAPL2 (UniProt P60520), the log2 fold change was -0.028 (inactive).

Take GIGYF2 (UniProt Q6Y7W6): the log2 fold change is -0.105 (inactive).

For the target GSR (UniProt P00390), the log2 fold change is 0.02 (inactive).

GNAS (UniProt Q5JWF2): the log2 fold change is -0.02 (inactive).

With HIST2H2BF isoform 2 (UniProt Q5QNW6), the log2 fold change is -0.006 (inactive).

In the case of HLTF (UniProt Q14527), the log2 fold change was -0.193 (inactive).

Consider GALNT4 (UniProt Q8N4A0), for which the log2 fold change was 0.006 (inactive).

As to FBXO7 (UniProt Q9Y3I1), the log2 fold change is 0.059 (inactive).

Take GMEB1 (UniProt Q9Y692): the log2 fold change was -0.036 (inactive).

Regarding GLUD1 (UniProt P00367), the log2 fold change is 0.266 (active).

Consider FANCI (UniProt Q9NVI1), for which the log2 fold change is 0.113 (inactive).

HDAC10 (UniProt Q969S8): the log2 fold change is -0.075 (inactive).

Consider FUCA1 (UniProt P04066), for which the log2 fold change was -0.01 (inactive).

On to GUK1 isoform 2 (UniProt Q16774), for which the log2 fold change is -0.056 (inactive).

As for GOLGB1 isoform 2 (UniProt Q14789), the log2 fold change is 0.018 (inactive).

Consider FANCD2 isoform 1 (UniProt Q9BXW9), for which the log2 fold change is 0.15 (inactive).

IDH3A (UniProt P50213): the log2 fold change is -0.006 (inactive).

As for GLCCI1 (UniProt Q86VQ1), the log2 fold change is -0.103 (inactive).

Take FMC1 (UniProt Q96HJ9): the log2 fold change is 0.045 (inactive).

GABPA (UniProt Q06546): the log2 fold change is -0.115 (inactive).

Consider GEMIN5 (UniProt Q8TEQ6), for which the log2 fold change was -0.315 (active).

In the case of GLS (UniProt O94925), the log2 fold change is -0.069 (inactive).

Turning to HEXA (UniProt P06865), the log2 fold change is 0.017 (inactive).

As to GEMIN2 (UniProt O14893), the log2 fold change is 0 (inactive).

Turning to GNPAT (UniProt O15228), the log2 fold change is -0.008 (inactive).

Consider HNRNPH2 (UniProt P55795), for which the log2 fold change is -0.231 (inactive).

As for HNRNPH1 (UniProt P31943), the log2 fold change is -0.236 (inactive).
